SMN2 splice up: SMN2 splice variant enhancement; HEK293 SMN2-luciferase splicing reporter, luminescence, 30-36 h; Potency, µM (top dose mostly 46.1 µM), for the others: at the highest dose activity change, positive = activation, hits mostly activators; hit rate 2.8% among 210,000; AID 1458; note: % of control where 0% means no effect; nearly all actives have a fitted effect of over 55% in size
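qHTS luciferase splicing reporter: luminescence rises when SMN2 exon 7 is included in transfected HEK293 cells. Compound exposure lasted 30-36 h at 37C, with 4.5 mM final sodium butyrate as control, followed by a ONE-Glo read.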
Rab9 prom act: Rab9 promoter activation; Huh7 Rab9 promoter-luciferase reporter, luminescence, 24 h; Potency, µM (highest dose often 9.22 µM), without a hit: top-dose activation, negative = inhibition, usual class: activators; hit rate 2.8% among 320,000; AID 485297; note: % of control where 0% means no effect; nearly all actives have a fitted effect of over 60% in size
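Luminescence read-out: Huh7 cells stably expressing Rab9-luciferase, treated 24 h with compound at 37 °C, then lysed with luciferase reagent for 10 min at ambient before reading.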
ELG1 repair inh: blocks ELG1-dependent DNA repair in HEK293T cells. HEK293T ELG1-luciferase reporter, luminescence, 16 h; DNA damage induced by 5-fluorouridine. Potency, µM (top dose mostly 46.1 µM), for inactives: top-dose activity change, negative = inhibition, usual class: inhibitors. hit rate 2.3% among 330,000. AID 504467; note: % is set by controls: 0 for no effect and ±100 for the full control effect; nearly all actives have a fitted effect of over 55% in size
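Reporter activity after DNA damage by 5-fluorouridine is monitored. Compound-treated cells incubate 16 hr at 37 °C, then ONE-Glo is added for 30 min before luminescence reading.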
NPC1 prom act: activators of NPC1 promoter. Huh7 NPC1 promoter luciferase reporter, 24 h. Potency, µM (series often up to 9.22 µM), for the others: at the highest dose activation, actives largely listed as activators. hit rate 2.4% among 320,000. AID 485313; note: % of control where 0% means no effect; nearly all actives have a fitted effect of over 60% in size
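Readout is luciferase luminescence, reflecting NPC1 promoter activation in stably transfected Huh7 cells after 24 h compound exposure at 37 °C in reduced-serum medium with 10% FBS.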
FLuc counter: firefly luciferase modulation, counter-screen for miR-21 project; P08659; purified FLuc, Km substrates, luminescence inhibition; hit rate 6.9% among 360,000; Potency, µM (series often up to 57.5 µM), for the others: at the top dose activity change, negative = inhibition, usual class: inhibitors;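 note: plate controls were vehicle for no effect and reference inhibitor for full effect; nearly all actives have a fitted effect of over 55% in size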
Target sequence (P08659 whole entry, looked up): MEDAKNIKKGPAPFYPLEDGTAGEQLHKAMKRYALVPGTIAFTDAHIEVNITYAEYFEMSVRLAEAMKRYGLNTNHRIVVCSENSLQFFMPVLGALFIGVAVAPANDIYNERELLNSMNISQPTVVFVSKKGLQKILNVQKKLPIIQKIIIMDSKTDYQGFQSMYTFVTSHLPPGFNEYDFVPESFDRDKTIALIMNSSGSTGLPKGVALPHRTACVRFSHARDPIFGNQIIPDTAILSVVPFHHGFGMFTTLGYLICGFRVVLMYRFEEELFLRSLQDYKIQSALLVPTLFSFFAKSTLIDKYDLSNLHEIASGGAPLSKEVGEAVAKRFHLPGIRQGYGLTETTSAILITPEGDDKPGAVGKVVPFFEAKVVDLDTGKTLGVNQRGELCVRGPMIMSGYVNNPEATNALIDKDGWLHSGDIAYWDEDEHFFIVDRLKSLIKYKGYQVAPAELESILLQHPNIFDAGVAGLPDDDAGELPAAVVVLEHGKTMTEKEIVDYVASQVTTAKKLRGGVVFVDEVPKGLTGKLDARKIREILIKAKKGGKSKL
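Purified P. pyralis luciferase (10nM final) with 10uM D-luciferin and 10uM ATP (Km levels) in 50mM Tris acetate pH 7.5, 10mM Mg acetate, 0.01% Tween-20, 0.05% BSA; qHTS 6-point titration, ~60 µM downward; luminescence read.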
ELG1 genotoxic: genotoxicity induction in ELG1-luciferase HEK293T cells; HEK293T ELG1-luciferase reporter, luminescence, 16 h; Potency, µM (top dose mostly 46 µM), inactives show at the top dose activity change, positive = activation, usual class: activators; hit rate 1.3% among 330,000; note: % of control where 0% means no effect; nearly all actives have a fitted effect of over 60% in size
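Screening used a luciferase reporter fused to human ELG1 in HEK293T cells. Luminescence was read on a CCD plate imager after 16 hr exposure and 30 min ONE-Glo incubation.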
An asterisk follows results filed as active. Shown are actives, neighbours in structure and some others; about 9.2% of the full set was active somewhere. Calls come from the whole dose curve; as a rule, active = well fitted curve in the direction sought with a large enough effect; inconclusive = small, poorly fitted or top-dose-only effect, or another doubt; inactive = no such curve, though single readings can be large; an effect the other way counts as inactive or inconclusive. Potency is the fitted concentration of half-maximal effect.

How did COc1ccc(-c2nnn3c2nc(NCc2ccc(C)cc2)c2ccccc23)cc1 do in these assays?
SMN2 splice up: 1%; FLuc counter: -4%

How did COC(=O)c1cccc(NC(=O)c2ccc(OC)c(Cl)c2)c1 do in these assays?
SMN2 splice up: inconclusive; Rab9 prom act: inconclusive; ELG1 repair inh: inconclusive; NPC1 prom act: inconclusive; FLuc counter: 11µM*; ELG1 genotoxic: 6%

How did COc1ccc(-c2nnc(-c3ccc(F)cc3)o2)cc1 do in these assays?
Rab9 prom act: 1µM*; ELG1 repair inh: inconclusive; NPC1 prom act: 1.3µM*; FLuc counter: 2.1µM*; ELG1 genotoxic: 3.7µM*

What do the screens show for `COc1ccc(-c2cc(C(=O)OCC(=O)Nc3ccc4c(c3)OCO4)c3ccccc3n2)cc1`?
SMN2 splice up: 13µM*; Rab9 prom act: 21%; ELG1 repair inh: inconclusive; NPC1 prom act: 22%; FLuc counter: inconclusive; ELG1 genotoxic: 0%

What do the screens show for `C(=N\n1cnnc1)/c1nc2ccccc2[nH]1`?
SMN2 splice up: -7%; Rab9 prom act: 10%; ELG1 repair inh: -5%; NPC1 prom act: 6%; FLuc counter: 1%; ELG1 genotoxic: 0%

Results for COC(=O)CSc1nc(N)c2c3c(sc2n1)CCCC3 ?
Rab9 prom act: 5%; ELG1 repair inh: 24%; NPC1 prom act: 1%; FLuc counter: 9.5µM*; ELG1 genotoxic: 13%

Results for Cn1c(=O)c2c3c(sc2n2c(SCC(N)=O)nnc12)CC(C(C)(C)C)CC3 (stereo unspecified) ?
SMN2 splice up: inconclusive; Rab9 prom act: -4%; ELG1 repair inh: 23µM*; NPC1 prom act: -3%; FLuc counter: inconclusive; ELG1 genotoxic: -19%

Results for Cc1ccc(-c2cc(C(F)(F)F)nc(SCC(=O)c3cccc([N+](=O)[O-])c3)n2)cc1 ?
SMN2 splice up: -19%; Rab9 prom act: -13%; ELG1 repair inh: 18µM*; NPC1 prom act: -4%; FLuc counter: -4%; ELG1 genotoxic: -6%

What do the screens show for `COc1ccc2oc(=O)c(-c3nc(-c4ccc(C)c(C)c4)cs3)cc2c1`?
FLuc counter: -11%

What do the screens show for `CSc1nc2ccc(NC(=O)c3ccc(=O)[nH]c3)cc2s1`?
Rab9 prom act: 12%; ELG1 repair inh: 5%; NPC1 prom act: 1%; FLuc counter: inconclusive; ELG1 genotoxic: 14%

How did O=C(NC(=O)c1ccccc1)NC1(C(F)(F)F)OCCO1 do in these assays?
SMN2 splice up: 16µM*; Rab9 prom act: 4µM*; ELG1 repair inh: inconclusive; NPC1 prom act: 2.5µM*; FLuc counter: 11µM*; ELG1 genotoxic: inconclusive

How did O=C(Nc1cccc(NC(=O)c2cccs2)c1)c1ccc([N+](=O)[O-])o1 do in these assays?
Rab9 prom act: -23%; ELG1 repair inh: 16µM*; NPC1 prom act: -19%; FLuc counter: inconclusive; ELG1 genotoxic: -4%

What do the screens show for `NS(=O)(=O)c1ccc(N=NN2CCCCC2)cc1`?
Rab9 prom act: inconclusive; ELG1 repair inh: inconclusive; NPC1 prom act: inconclusive; FLuc counter: 17µM*; ELG1 genotoxic: 11%

What do the screens show for `COc1ccccc1C(=O)C1CCCN(C(=O)c2cn3cc(Cl)ccc3n2)C1` (stereo unspecified)?
Rab9 prom act: -3%; ELG1 repair inh: inconclusive; NPC1 prom act: -4%; FLuc counter: 13µM*; ELG1 genotoxic: 3%

What do the screens show for `CC(/C=N/NC(=O)Cc1cccn1C)=C\c1ccccc1`?
SMN2 splice up: 13%; Rab9 prom act: 28%; ELG1 repair inh: inconclusive; NPC1 prom act: 17%; FLuc counter: 11µM*; ELG1 genotoxic: 15%

Results for CCCN=C1N(C)C[C@@H]2[C@@H]3C(=O)N(C)C(=O)[C@@H]3[C@](CC)(C(=O)OC)N12 ?
ELG1 repair inh: inconclusive; ELG1 genotoxic: 4%

What do the screens show for `CCOc1ccc(NC(C)=O)cc1`?
SMN2 splice up: 8%; Rab9 prom act: -2%; ELG1 repair inh: 13%; NPC1 prom act: -1%; FLuc counter: 4%; ELG1 genotoxic: 2%

How did COc1ccc(OC)c(S(=O)(=O)N2CCC(C(=O)Nc3cccc(C)c3)CC2)c1 do in these assays?
SMN2 splice up: -6%; Rab9 prom act: 0%; ELG1 repair inh: 21µM*; NPC1 prom act: -2%; FLuc counter: -1%; ELG1 genotoxic: -8%

How did COc1ccc2c(c1)C(=O)CC(c1ccc3c(c1)OCCO3)O2 (stereo unspecified) do in these assays?
Rab9 prom act: inconclusive; ELG1 repair inh: inconclusive; NPC1 prom act: inconclusive; FLuc counter: 21µM*; ELG1 genotoxic: 15%

Results for COc1cc(SC)ccc1C(=O)Nc1ccccc1C#N ?
SMN2 splice up: 13µM*; Rab9 prom act: 3%; ELG1 repair inh: inconclusive; NPC1 prom act: -1%; FLuc counter: inconclusive; ELG1 genotoxic: 9.2µM*

How did CCCOc1ccc(-c2nc(N3CCN(C)CC3)c3ccccc3n2)cc1 do in these assays?
Rab9 prom act: 3.2µM*; ELG1 repair inh: inconclusive; NPC1 prom act: inconclusive; FLuc counter: 4.8µM*; ELG1 genotoxic: inconclusive

Results for Cc1ccc(O)c(NC(=O)c2cccc(S(=O)(=O)N3CCCCC3)c2)c1 ?
SMN2 splice up: 4.5µM*; Rab9 prom act: -2%; ELG1 repair inh: -20%; NPC1 prom act: 0%; FLuc counter: -9%; ELG1 genotoxic: -1%

Results for Cc1cccc(NS(=O)(=O)c2cc([N+](=O)[O-])ccc2C)n1 ?
SMN2 splice up: inconclusive; Rab9 prom act: 0%; ELG1 repair inh: 10%; NPC1 prom act: 0%; FLuc counter: -2%; ELG1 genotoxic: 1%

How did O=C(Nc1ccccn1)c1ccc(Br)c(S(=O)(=O)N2CCCCC2)c1 do in these assays?
SMN2 splice up: -4%; Rab9 prom act: -5%; ELG1 repair inh: -6%; NPC1 prom act: 1%; FLuc counter: 2%; ELG1 genotoxic: -5%

What do the screens show for `COc1ccc2oc(=O)c(C(=O)NCCc3c(C)[nH]c4c(Cl)cccc34)cc2c1`?
SMN2 splice up: 9%; FLuc counter: 6%

Results for Cc1ccc2cc(C3C(C#N)=C(N)Oc4c3ccc3cccnc43)c(=O)[nH]c2c1 (stereo unspecified) ?
SMN2 splice up: -57%; Rab9 prom act: 0%; ELG1 repair inh: -5%; NPC1 prom act: 0%; FLuc counter: -19%; ELG1 genotoxic: 7%

From PubChem
